This excerpt belongs to a sample that is enriched for hits.
miR122 inh = raises miR-122 sensor activity in Huh7 cells. Huh7 psiCHECK-miR122 Renilla luciferase sensor, 48 h. activation, % at 12.5 µM. 0.14% of 340,000 active. AID 623901;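 active means mean activation of 30% or more, with every replicate also reaching 30%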;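 further: 0% = median of neutral control wells and 100% = median of positive control wells; higher luciferase signal means stronger suppression of miR-122 activity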
Active calls of the source: *.

SMILES | miR122 inh
C[n+]1c2cc(N)ccc2cc2ccc(N)cc21 | 76.0*
CO[C@@H]1CN(C)C(=O)c2cc(NC(C)=O)ccc2OC[C@H](C)N(C(=O)c2ccccc2)C[C@@H]1C | -0.9
C[C@H]1CN([C@@H](C)CO)S(=O)(=O)c2ccc(C#Cc3ccncc3)cc2O[C@@H]1CN(C)C(=O)c1ccncc1 | -17.8
COc1ccc(NC(=O)Nc2ccc3c(c2)OC[C@@H](C)NC[C@@H](C)[C@@H](OC)CN(C)C3=O)cc1 | 2.9
COc1ccc(N2CCc3c(C)nc4c(OC)cc(OC)cc4c32)c(OC)c1 | 46.9*
COCC(=O)N(C)C[C@@H]1Oc2ncc(C#Cc3ccccc3OC)cc2C(=O)N([C@H](C)CO)C[C@H]1C | 1.3
COCC(=O)N(C)C[C@H]1Oc2cc(-c3cccc(F)c3)ccc2S(=O)(=O)N([C@H](C)CO)C[C@H]1C | 13.7
COc1ccc2[nH]c(=O)c(COC(=O)c3ccco3)cc2c1 | 30.8*
C[C@@H]1CN([C@@H](C)CO)C(=O)c2cc(C#Cc3ccc(F)cc3)cnc2O[C@@H]1CN(C)CC1CCOCC1 | 0.0
CC(C)C(=O)Nc1ccc2c(c1)C(=O)N(C)[C@H]1CC[C@@H](CC(=O)NCC3CC3)O[C@@H]1CO2 | -91.7
C[C@@H]1CN([C@H](C)CO)C(=O)c2cc(-c3ccc(F)cc3)cnc2O[C@@H]1CN(C)CC1CCOCC1 | 5.1
O=C(/C=C/Nc1cccc([N+](=O)[O-])c1)c1cccs1 | -92.8
CNC[C@@H]1Oc2cc(C#Cc3cccc(OC)c3)ccc2S(=O)(=O)N([C@@H](C)CO)C[C@@H]1C | 48.7*
Cc1cccc(C(=O)Nc2cccc(S(=O)(=O)NCc3ccco3)c2)c1 | -95.1
Cc1cc(C)cc(Oc2ccc(NC(=O)C3CC=CCC3C(=O)O)cc2)c1 (stereo unspecified) | 32.1*
COc1ccc(-c2ccc3c(c2)O[C@H](CN(C)C(=O)c2ccccc2F)[C@H](C)CN([C@H](C)CO)S3(=O)=O)cc1 | 3.5
COc1cccc(-c2cnc3c(c2)C(=O)N([C@H](C)CO)C[C@H](C)[C@H](CN(C)S(=O)(=O)c2ccc(F)cc2)O3)c1 | -16.2
CO[C@@H]1CN(C)C(=O)c2ccc(NC(=O)c3ccc(Oc4ccccc4)cc3)cc2OC[C@H](C)NC[C@@H]1C | 36.6*
C[C@@H]1CN([C@@H](C)CO)C(=O)c2cc(/C=C/c3ccccc3)cnc2O[C@@H]1CN(C)C(=O)c1cccnc1 | 3.1
COCC#Cc1cnc2c(c1)C(=O)N([C@H](C)CO)C[C@@H](C)[C@@H](CN(C)C(=O)Nc1ccc(OC)cc1)O2 | 0.0
CO[C@H]1CN(C)C(=O)c2cc(NC(C)=O)ccc2OC[C@@H](C)N(C(=O)c2ccccc2)C[C@@H]1C | 0.5
CC(C)C#Cc1ccc2c(c1)O[C@@H](CN(C)CC1CCCC1)[C@H](C)CN([C@@H](C)CO)S2(=O)=O | -6.7
C[C@H]1CN([C@@H](C)CO)S(=O)(=O)c2ccc(-c3ccccc3)cc2O[C@@H]1CN(C)Cc1ccccc1C(=O)O | -26.1
CO[C@H]1CN(C)C(=O)c2ccc(NC(=O)c3ccccc3)cc2OC[C@H](C)N(C)C[C@H]1C | -1.6
CC(C)CC#Cc1ccc([C@H]2[C@@H](CO)N3CCCCN(S(=O)(=O)Cc4ccccc4)C[C@H]23)cc1 | 34.5*
SMILES | miR122 inh
C[C@H]1CN([C@@H](C)CO)C(=O)c2cc(C#CC(C)(C)O)cnc2O[C@H]1CN(C)C(=O)C1CC1 | 7.0
CCC(=O)N(C)C[C@@H]1Oc2cc(-c3cccc(C#N)c3)ccc2S(=O)(=O)N([C@H](C)CO)C[C@H]1C | 4.3
C[C@H](CO)N1C[C@H](C)[C@H](CN(C)Cc2cccc(C(=O)O)c2)Oc2ncc(C#CCc3ccccc3)cc2C1=O | -10.3
CCCNC(=O)N1C[C@H](C)[C@@H](OC)CN(C)C(=O)c2cc(NS(=O)(=O)CC)ccc2OC[C@@H]1C | 2.1
C[C@@H]1CN([C@H](C)CO)C(=O)c2cccc(NC(=O)NC3CCCCC3)c2O[C@H]1CN(C)Cc1ccc(Cl)c(Cl)c1 | -117.8
CO[C@H]1CN(C)C(=O)c2cc(NC(=O)c3nc4ccccc4s3)ccc2OC[C@@H](C)N(Cc2ccncc2)C[C@H]1C | -2.0
C[C@@H]1CN([C@@H](C)CO)S(=O)(=O)c2ccc(C#Cc3ccncc3)cc2O[C@@H]1CN(C)C(=O)C1CCCCC1 | 18.9
C/C=C/c1cnc2c(c1)C(=O)N([C@H](C)CO)C[C@@H](C)[C@H](CN(C)C(=O)Cc1cccnc1)O2 | -2.1
C[C@@H]1CN([C@H](C)CO)C(=O)c2cc(C#C[C@@H](C)O)cnc2O[C@H]1CN(C)C(=O)CN(C)C | 8.9
CCC(=O)Nc1ccc2c(c1)OC[C@H](C)NC[C@@H](C)[C@@H](OC)CN(C)C2=O | -7.2
O=S(=O)(Nc1ccncc1)c1ccc(Cl)cc1 | -119.3
C[C@@H]1CN([C@H](C)CO)S(=O)(=O)c2ccc(C#Cc3ccc(F)cc3)cc2O[C@H]1CN(C)S(C)(=O)=O | 2.5
COc1cccc(-c2cnc3c(c2)C(=O)N([C@@H](C)CO)C[C@@H](C)[C@@H](CN(C)C(=O)Nc2ccccc2F)O3)c1 | 0.9
CC(C)CC#Cc1cnc2c(c1)C(=O)N([C@H](C)CO)C[C@@H](C)[C@@H](CN(C)C(=O)Nc1cc(F)ccc1F)O2 | 10.1
Cc1ccc(-c2cnc3c(c2)C(=O)N([C@@H](C)CO)C[C@@H](C)[C@@H](CN(C)Cc2ccccc2F)O3)cc1 | -7.5
C[C@H]1CN([C@@H](C)CO)C(=O)Cc2cc(NC(=O)Nc3ccc(C(F)(F)F)cc3)ccc2O[C@H]1CN(C)S(=O)(=O)c1ccc(F)cc1 | -98.5
CCCNC(=O)Nc1ccc2c(c1)OC[C@H](C)N(C)C[C@H](C)[C@@H](OC)CN(C)C2=O | -1.8
C[C@@H]1CN([C@H](C)CO)C(=O)c2cc(C#CC3(O)CCCC3)cnc2O[C@H]1CN(C)C(=O)CN(C)C | 0.3
CCn1c(CCNC(=O)c2ccc(OC)cc2)nnc1SCC(=O)Nc1ccccc1F | -119.7
C[C@@H]1CN([C@@H](C)CO)C(=O)Cc2cc(NC(=O)CCCCCC(=O)Nc3ccccc3N)ccc2O[C@@H]1CN(C)Cc1ccc(Oc2ccccc2)cc1 | 12.1
CCC(=O)Nc1ccc2c(c1)OC[C@H](C)N(C(=O)c1ccccc1F)C[C@H](C)[C@@H](OC)CN(C)C2=O | 2.3
Cc1ccc(N(Cc2ccco2)C(=O)c2ccc(N3CCCCC3)c([N+](=O)[O-])c2)cc1 | -164.5
COc1ccc(C(NC(C)=O)c2cc(Cl)c3cccnc3c2O)cc1 (stereo unspecified) | 71.5*
C[C@@H]1CN([C@@H](C)CO)C(=O)c2cc(C#CC3(O)CCCC3)cnc2O[C@H]1CN(C)S(=O)(=O)c1ccc(F)cc1 | -3.4
C[C@@H](O)C#Cc1ccc2c(c1)O[C@H](CN(C)C(=O)Cc1ccccn1)[C@@H](C)CN([C@@H](C)CO)S2(=O)=O | -3.7

Screens (PubChem BioAssay)
